Source: PubChem
Pf growth 96h: P. falciparum growth inhibition at 96 hour, primary screen for plastid delayed-death inhibitors | P. falciparum luciferase reporter growth, 96 h | Potency, µM (top dose mostly 28.7 µM), hits mostly inhibitors | 320,000 compounds, 6.9% hits
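P. falciparum expressing integrated firefly luciferase grown in erythrocytes (2% hematocrit, 0.05% parasitemia final) with compounds for 96 hours at 37 C, 5% CO2. Growth inhibition read as loss of luminescence after adding luciferase detection reagent.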
CHX counter: counter-screen hit for Shiga toxin inhibitors, cycloheximide. cell reporter, cycloheximide protein synthesis inhibition counterscreen. max response, %. 300,000 compounds, 12% hits; in the data active means max response mostly above about 13%, no sharp cut-off; inactive means mostly below about 14%; further: read at 38.3 µM for the half of the compounds with a filed dose
HCV inh: inhibitors of hepatitis C virus infection | AID 651820 | Huh7.5.1 HCVcc-Cre infection, luciferase reporter, 44 h | 340,000 compounds, 3.4% hits | Potency, µM (titrated, usually from 41.8 µM), hits mostly inhibitors
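Infectious HCV cell culture screen: compound-treated cells (1,000/well, pre-plated 4 h) are infected with HCVcc-Cre at roughly 0.5 moi and grown 44 h. Infection is quantified by luciferase signal after 15 min substrate incubation at room temperature.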
AMA1 RON2 block: AMA1-RON2 (P. falciparum) interaction inhibition. AlphaScreen AMA1-biotinylated RON2 peptide binding. Potency, µM (titrated, usually from 58.2 µM), most hits filed as inhibitors. 360,000 compounds, 0.2% hits. AID 720542; further: nearly all actives have a fitted effect of over 45% in size
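AMA1 (3D7) with his tag at 25 nM final met compounds first, then biotinylated RON2 peptide at 25 nM; detection used donor plus acceptor beads, 10 µg/mL apiece, read by AlphaScreen after 30 min at room temperature.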
Shiga inhibitor: blocks Shiga toxin action in Vero cells; Vero cells, Shiga toxin protein synthesis inhibition reporter; 290,000 compounds, 9.2% hits; inhibition, % at 38.7 µM; in the data active means inhibition mostly above about 28%, no sharp cut-off; inactive means mostly below about 43%
Pf growth 48h: P. falciparum growth inhibition at 48 hours (one generation); 310,000 compounds, 5.9% hits; P. falciparum luciferase growth in erythrocytes, 48 h; Potency, µM (highest dose often 28.7 µM), usual class: inhibitors
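First compound was added to culture medium, then infected red cells at 0.1% parasitemia and 2% hematocrit (final). After incubation at 37 C under 5% CO2, luciferase detection reagent was dispensed and light output recorded.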
Of the large screens only hits and unclear results are named; the others gave an inactive call. This is a sample that favours compounds with a hit; in the whole collection about 21% have one here. Unless noted, the call rests on the fitted dose curve; in most records, active means well fitted curve in the direction sought with a large enough effect; inconclusive means small, poorly fitted or top-dose-only effect, or another doubt; inactive means no such curve, though single readings can be large; an effect the other way counts as inactive or inconclusive.

CC(C)(C)c1ccc(/C=N/NC(=O)C2CCCC2)cc1	Pf growth 96h inconclusive, CHX counter 51, HCV inh inconclusive, Shiga inhibitor 133
Cc1cc(C(=O)N/N=C/c2cc(Br)cc([N+](=O)[O-])c2O)c2ccccc2n1	AMA1 RON2 block 35µM
COCC(=O)N1CCC(Oc2ccc(C(=O)N3CCCCCCC3)cc2)CC1	Pf growth 96h inconclusive, Pf growth 48h inconclusive
COc1cc(C2N3CC4(C)CN2CC(C)(C3)C4)ccc1O (centres undefined)	none
COc1ccc(/C=C2\SC(=NCc3ccccc3)NC2=O)cc1	Pf growth 96h inconclusive, Pf growth 48h inconclusive
O=C(N/N=C/c1ccc2cccc(OCc3ccccc3)c2n1)c1ccc(Br)cc1	CHX counter 18, HCV inh inconclusive
CCN(CC)S(=O)(=O)c1ccc2[nH]cc(C(=O)NCCCN3CCCCC3C)c(=O)c2c1 (centres undefined)	Pf growth 48h 10µM (no result: Pf growth 96h)
CCOC(=O)C1(Cc2ccc(Cl)cc2)CCN(CCCn2cccn2)CC1	HCV inh 3.2µM
CCOC(=O)c1c(S(=O)(=O)NCC(=O)Nc2ccccc2OC)c(C)n(C)c1C	none
O=C(N/C(=C\c1ccco1)C(=O)N1CCOCC1)c1ccc([N+](=O)[O-])cc1	Pf growth 96h 4.65µM
CC[C@](C)(O)c1cc2ccccc2c(=O)o1	none (no result: Pf growth 96h, CHX counter, Shiga inhibitor, Pf growth 48h)
O=C(Nc1cccc(O)c1)C1CC(c2ccc(Cl)cc2)=NO1 (centres undefined)	none
CSCC[C@H](NC(=O)C(C)(C)Oc1ccc(Cl)cc1)c1nc2ccccc2[nH]1	Pf growth 96h 10.4µM, Pf growth 48h inconclusive
CCOC(=O)C1CCN(c2c(NCc3ccc(C(=O)NC4CCCC4)cc3)c(=O)c2=O)CC1	Pf growth 96h inconclusive, HCV inh inconclusive (no result: Pf growth 48h)
COc1ccc(NC(=S)N2CCC(N(C)CC3CCCO3)CC2)cc1 (centres undefined)	none
CN(C)c1cccc(F)c1C(=O)NC(=O)Nc1ccc(Cl)cc1	none (no result: Pf growth 96h, CHX counter, Shiga inhibitor, Pf growth 48h)
Cc1ccc(F)c(C2C3C=CCC(C)C3C(=O)N2Cc2ccccc2)c1 (centres undefined)	none (no result: Pf growth 96h, HCV inh, AMA1 RON2 block, Pf growth 48h)
CS(=O)(=O)c1ccc2nc(NC(=O)c3cccc(Cl)c3)sc2c1	HCV inh inconclusive
COc1cc2c(cc1OC)C1O[C@](c3ccsc3)(C2)Oc2c1c(=O)oc1ccc(F)cc21	Pf growth 96h inconclusive, CHX counter 16, Pf growth 48h 1.5µM (no result: HCV inh, AMA1 RON2 block)
O=C(CSc1nc2ccccc2s1)N/N=C/c1ccco1	CHX counter 14
CC(OC(=O)CN1C(=O)c2ccccc2C1=O)C(=O)NC1(C#N)CCCCC1 (centres undefined)	none (no result: CHX counter, Shiga inhibitor)
CCCN(CCC)CCCNC(=S)Nc1ccc2nc(N3CCCC3)cc(C)c2c1	Pf growth 96h inconclusive, HCV inh 10µM, Pf growth 48h 1.5µM
CS(=O)(=O)N1N=C(c2cccs2)CC1c1ccc(Cl)o1 (centres undefined)	CHX counter 36, Shiga inhibitor 66
O=C(CSCc1ccc(Cl)cc1)Nc1ccc2c(c1)OCCO2	Shiga inhibitor 96
COc1ccccc1C(=O)NNC(=O)c1ccc(Br)cc1	CHX counter 10
O=C(Nc1nccs1)c1ccc(S(=O)(=O)NCC2CCCCC2)cc1	none (no result: HCV inh)
O=C1CCCC/C1=C\Nc1ccc(C(=O)O)c(O)c1	CHX counter 17.2, Shiga inhibitor 62.1
Cc1ccccc1CNC(=O)c1[nH]c(C(F)(F)F)nc1-c1ccccc1	none (no result: Pf growth 96h, CHX counter, HCV inh, Shiga inhibitor, Pf growth 48h)
Cc1ccc(N2CCN(C(=O)C(=O)c3cccc(Br)c3)CC2)cc1	none (no result: Pf growth 96h, CHX counter, HCV inh, Shiga inhibitor, Pf growth 48h)
O=C(CCCn1c(=O)[nH]c2ccccc2c1=O)NC1CCCCCC1	Pf growth 48h inconclusive
CCOC(=O)c1ccc(S(=O)(=O)N2CCN(C/C=C/c3ccccc3)CC2)cc1	HCV inh inconclusive (no result: Pf growth 96h, CHX counter, Shiga inhibitor, Pf growth 48h)
CCCCCCNc1c([N+](=O)[O-])c(=O)sc2ccccc12	HCV inh inconclusive, Pf growth 48h 7.38µM
C[C@H](NC(=O)c1ccc(Cl)c(S(=O)(=O)N2CCOCC2)c1)c1nc2ccccc2[nH]1	Pf growth 96h 3.29µM, Pf growth 48h inconclusive (no result: CHX counter, Shiga inhibitor)
CCn1nc(-c2ccccc2)c2nc3ccccc3nc21	none
Cc1ccc2nc(C)cc(N/N=C/c3cccnc3)c2c1	none
O=C1CCNc2cc3ccccc3cc21	CHX counter 25, Pf growth 48h inconclusive (no result: Pf growth 96h)
CCN(CC)CCNc1nc2cc(OC)c(OC)cc2c2nc(-c3ccccc3)nn12	Pf growth 96h inconclusive, Pf growth 48h 1µM
COC(=O)Nc1sc2c(c1C(=O)NCc1ccco1)CCCC2	Pf growth 96h inconclusive, HCV inh inconclusive
CCn1c(=O)c2sccc2n(Cc2ccc(C)cc2)c1=O	none
Cc1ccc(C(=O)N(c2ccccn2)C(C)c2ccco2)cc1 (centres undefined)	none
CC(C)(C)NC(=O)/C=C/c1ccc(C(F)(F)F)cc1	CHX counter 76, Shiga inhibitor 96
C=CCOc1ccc(CNCc2cccnc2)cc1OCC	none
CCOC(=O)c1ccc(NC=C2C(=O)OC3(CCCCC3)OC2=O)cc1	none
CCN(Cc1ccc2c(c1)OCCO2)C(=O)CSc1nc(C)nc2sc(C)c(C)c12	HCV inh inconclusive, Pf growth 48h inconclusive (no result: CHX counter, Shiga inhibitor)
O=C(CSc1ncccn1)N1CCc2ccccc2C1	CHX counter 14
CN(C)CCNc1nc2sc3c(c2c(=O)n1Cc1ccccc1)CCCCC3	Pf growth 96h inconclusive, HCV inh 11.2µM, Pf growth 48h inconclusive
N#CCn1c(CN2CCCC2)nc2ccccc2c1=O	none
Cc1cccc(NC(=O)c2sc3nc(N)c(C#N)cc3c2N)c1	Pf growth 96h inconclusive, CHX counter 31, Shiga inhibitor 72, Pf growth 48h inconclusive
COC(=O)Nc1sc2c(c1C(=O)NCc1ccco1)CCC2	Pf growth 48h inconclusive
